# A selection: hits, their analogues and other compounds. The true share with any hit is near 5.2%.
# NadD inh – inhibitors of Staphylococcus aureus NadD; AID 602399; actives 0.78% (n = 360,000); inhibition, % at 20 µM; purified NadD enzyme, colorimetric absorbance read-out; in the data active means inhibition above about 26%
# esBAF inh – blocks esBAF chromatin remodeling in mouse ES cells. Bmi1-luciferase knock-in reporter, 24 h; 100% = twice the neutral-well signal. reporter increase, % at 12.5 µM. actives 2% (n = 350,000). AID 602393; in the data active means activation above about 40%;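 further: 0% = median of the plate's neutral control wells and 100% = double that signal; a rise in the Bmi1 reporter signal indicates esBAF inhibition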
# SKN-1 block – blocks SKN-1 activity in C. elegans; actives 0.49% (n = 360,000); C. elegans VP596 Pgst-4::GFP/RFP ratio, acrylamide-induced, 24 h; inhibition, % at 21.8 µM; AID 624304;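 active means interference check ratio from 0.5 to 1.5 plus GFP to RFP signal ratio inhibition reaching or exceeding a fixed threshold, cut at about 30% in these data, passing the limit was not always enough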
# Vif inh – blocks HIV Vif function; AID 602346; actives 0.35% (n = 340,000); inhibition, % at 7.49 µM; HEK293T cells, Vif self-association by quenched fluorescence, imaging, 24 h; in the data active means inhibition above about 50%, passing the limit was not always enough
# SMARCA2 activ – increases SMARCA2 function in MMTV reporter cells | MG213 cells, MMTV-luciferase reporter, dexamethasone, overnight | activation, % at 9.1 µM | actives 1% (n = 370,000) | AID 652017; in the data active means activation above about 7.8%;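 further: 0% = vehicle wells and 100% = reference activator wells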
# NR3A LBD binder – modulates the human NR3A ligand-binding domain | NR3A LBD differential scanning fluorimetry, Tm shift; 0% = protein alone, 100% = glycine-bound protein | Tm shift relative to glycine control, % at 25 µM | actives 2.5% (n = 340,000);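 active means melting temperature shift of at least 10% of the positive control shift, at one fixed dose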
# Active calls of the source: *; i = inactive; ? = inconclusive; . = no result given.
SMILES,NadD inh,esBAF inh,SKN-1 block,Vif inh,SMARCA2 activ,NR3A LBD binder
O=C(Nc1ccc2c(c1)OCCO2)c1ccc(Cl)c(S(=O)(=O)N2CCOCC2)c1,-5.5,27.1,4.9,-2.5,-0.3,-0.5
COc1cccc(NC(=O)Nc2nc(SC(C)(C)C)ns2)c1,-8.6,-34.9,1.9,-3.9,-2.9,40.2*
COC(=O)c1oc2ccc(OC)cc2c1N,0.1,32.5,15.9,1.6,-2.2,-5.1
C[C@@H]1CCCCO[C@H](CN(C)Cc2ccc(C(F)(F)F)cc2)[C@@H](C)CN([C@@H](C)CO)C(=O)c2cc(NC(=O)Cc3ccccc3)ccc2O1,.,-2.0,.,.,.,.
C/C(=N/Nc1ccnc2cc(Cl)ccc12)c1ccc(O)cc1,-0.6,31.1,7.5,-0.5,0.6,14.5*
CCOC(=O)C1=C(CSc2nc(-c3ccccc3)ccc2C#N)OC(N)=C(C#N)C1c1ccc(OC)cc1 (centres undefined),29.6,54.5*,43.2*,i,3.4,1.3
COc1ccc(/C=C/C(=O)Oc2ccc(/C=N/NC(=O)c3ccccc3)cc2)cc1OC,-7.6,47.4*,16.4,-8.5,-2.2,0.8
C[C@@H]1CN([C@H](C)CO)C(=O)c2cc(NC(=O)c3ccccc3)ccc2O[C@@H](C)CCCCO[C@H]1CN(C)C(=O)Nc1ccc2c(c1)OCO2,.,5.4,.,.,.,.
COc1c([N+](=O)[O-])c(=O)oc2ccccc12,-0.2,.,7.6,-0.6,-0.6,12.6*
O=C1CSC(=Nc2cc(Cl)ccc2Cl)N1,-8.5,-4.0,14.4,-3.8,.,11.1*
CCN1C(=O)/C(=C2\SC(=S)N(NC(=O)c3ccccc3O)C2=O)c2ccccc21,12.0,.,4.5,5.5,-2.0,13.7*
COC(=O)c1ccc(/C=C2\Oc3ccccc3NC2=O)cc1,1.7,?,10.6,-18.5,-0.9,1.8
CN1CCN(C(=O)C[C@H]2C[C@H]3c4cc(NC(=O)CC5CC5)ccc4O[C@H]3[C@H](CO)O2)CC1,.,-5.9,.,.,.,.
Cc1nn(C)cc1NC(=O)C[C@@H]1CC[C@@H]2[C@@H](COc3ccc(NC(=O)C(C)C)cc3C(=O)N2C)O1,.,-3.0,.,.,.,.
c1c2c(cc3sc(N4CCOCC4)nc13)OCO2,10.8,-21.8,3.0,-2.6,1.7,0.7
COC(=O)c1ccc(NC(=O)c2cccc(C)c2)cc1,-2.2,27.6,10.4,-2.9,-1.6,-1.0
Cn1c(Oc2ccc(Cl)cc2)c(C=O)c2ccccc21,-5.7,.,-1.7,1.7,-1.7,15.2*
Cc1cc2c(cc1S(=O)(=O)N1CCN(c3ccccc3F)CC1)OCC(=O)N2,-0.3,-0.2,13.4,-8.2,-3.0,13.1*
COc1ccc(NS(=O)(=O)c2cccc(C(=O)N/N=C/c3c(F)c(F)c(F)c(F)c3F)c2)cc1,1.1,-5.4,-2.3,13.3,-2.9,11.9*
Cc1ccc(S(=O)(=O)N(C)C[C@@H]2OCCCC[C@H](C)Oc3ccc(NC(=O)CCCCCC(=O)Nc4ccccc4N)cc3C(=O)N([C@H](C)CO)C[C@@H]2C)cc1,.,-2.6,.,.,.,.
CCOc1ccc(N=C2NC(=O)S/C2=C\c2ccc(Cl)cc2)cc1,0.7,-17.4,-29.5,0.1,-0.2,-2.4
CC1CCc2c(sc3ncn(CCO)c(=O)c23)C1 (centres undefined),-6.3,53.0*,6.3,4.9,4.8,0.1
Cc1cccc(S(=O)(=O)N2C[C@@H]3[C@H](c4ccccc42)[C@@H](CO)N3C(=O)CC2CC2)c1,.,-3.0,.,.,.,.
Fc1ccc(CSc2nnc(-c3cccs3)o2)cc1,-8.0,.,58.3*,2.1,-0.5,-1.1
C(=C1c2ccccc2-c2ccccc21)c1ccccn1,3.8,0.5,51.6*,12.2,0.5,-5.0
SMILES,NadD inh,esBAF inh,SKN-1 block,Vif inh,SMARCA2 activ,NR3A LBD binder
Cc1cc(NS(=O)(=O)c2ccc(NC(=O)CSc3nnc(-c4ccncc4)n3-c3ccccc3)cc2)nc(C)n1,.,.,.,.,-3.3,.
COc1ccccc1NC(=O)/C(=C/c1cccc([N+](=O)[O-])c1)c1ccccc1,-6.7,-8.0,1.0,-17.8,-2.3,11.0*
Cn1c(-c2ccsc2)c(-c2cccs2)c2cc(-c3ccc4cc[nH]c4c3)ccc21,21.3,3.6,-1.3,-6.1,-0.2,10.5*
Cc1ccc(/C=C2\SC(=S)N(CCC(=O)NNC(=O)c3cccc(O)c3)C2=O)cc1,26.2,26.7,24.4,-0.8,1.3,23.7*
O/N=C\c1ccc2noc(-c3ccc(Cl)cc3)c2c1,-5.4,13.0,4.1,8.6,3.2,32.0*
C[C@@H]1CN([C@@H](C)CO)C(=O)c2cc(NC(=O)c3ccccc3)ccc2O[C@@H](C)CCCCO[C@@H]1CN(C)S(=O)(=O)c1cccs1,.,-0.1,.,.,.,.
S=C(NCc1ccc(Cl)cc1Cl)NC1CCCCC1,-4.4,.,9.2,-1.4,-5.7,31.6*
CC1(C)CC(=O)C=C(c2ccc(-c3ccccc3)cc2)C1=O,3.3,77.8*,-10.0,2.1,2.7,.
Cc1cccc(-c2nnn(Cc3nnc(NC(=O)c4ccccc4)s3)n2)c1,14.7,-1.9,-22.6,72.7*,0.7,2.6
COc1ccc(NC(=O)Nc2cccs2)cc1Cl,4.7,.,18.1,3.1,3.0,30.4*
O=C(C#Cc1ccccc1)Nc1ccc(F)cc1,-8.3,49.3*,5.3,1.5,3.6,1.7
O=C(Nc1nc2ccc(F)cc2s1)c1ccc([N+](=O)[O-])o1,-5.3,88.5*,5.4,.,2.8,.
CC(C)(C)[S@@](=O)N1Cc2cc(C(=O)N3CCc4ccccc4C3)nc(-c3cccc(-c4ccncc4)c3)c2[C@H]1CCO,.,13.1,.,.,.,.
O=C(COc1ccc(/C=N/NC(=O)c2cccnc2)cc1)Nc1ccccc1,-2.3,-2.1,7.5,-4.4,-2.3,13.4*
CC1CCN(Cc2c(C(=O)N/N=C/c3cc(Br)ccc3O)nnn2-c2nonc2N)CC1,33.4*,-69.8,7.7,52.5*,-1.1,12.9*
Cc1cccn2c(=O)c3cc(C#N)c(=O)n(Cc4cccnc4)c3nc12,-0.5,3.1,4.5,-8.1,-2.4,18.8*
CO[C@@H]1CN(C)C(=O)c2cc(NC(=O)C3CC3)ccc2OC[C@H](C)N(Cc2cncnc2)C[C@H]1C,.,-2.3,.,.,.,.
O=C(N/N=C/c1cccc(Cl)c1Cl)Nc1ccccc1,2.2,49.9*,5.4,.,-0.4,4.7
COc1cccc(OCc2cc(C(=O)N3CCN(C4CCCC4)CC3)no2)c1,-8.5,3.5,3.3,2.9,0.1,2.2
Cc1ccccc1Nc1nc(N)nc(CN(C)c2ccccc2)n1,2.7,46.8*,9.4,.,0.3,-2.1
O=c1c2c(nc3cc(-c4ccc(F)cc4)[nH]n13)CCCC2,-3.7,-49.6,15.7,10.8,1.4,1.6
O=C(N/N=C/c1ccccc1Cl)c1cccc(F)c1,-2.4,52.7*,22.9,-4.7,2.8,-1.1
S=C(NCC1CCCCC1)Nc1ccc(Oc2ccccc2)cc1,-2.5,2.9,-4.9,-10.7,-0.9,16.1*
O=C(O)c1ccc(/C=N/Nc2nnnn2-c2ccccc2)cc1,-6.1,.,11.8,8.0,1.8,10.2*
